Assay results reported in PubChem BioAssay AID1159580 (chemical genetic matrix, 2015).
Out of some 5,500 compounds screened, about 2,000 (36%) were called active. About 18% were inconclusive and are not listed. No stated cut-off is given here; in the data, active means normalized growth mostly below about 0.91 (no sharp cut-off); inconclusive means no clear call, values can overlap the other calls; inactive means mostly above about 0.92. Some of the results follow.

Experiment: chemical genetic growth profiling, strain panel (AID 1159580);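 further: tested at 20 µM; growth read once vehicle control cultures reached saturation at 30 °C; 1 = growth at the plate median or of vehicle wells; lower values mean less growth of the strain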
Conditions: growth OD

Measured: normalized growth

NC(=O)c1ccccc1O
inactive: S. cerevisiae deletion strains, locus YJR066W, strain TOR1, hits give low values 0.999 | S. cerevisiae deletion strains, locus YKL009W, strain mrt4, hits give low values 1.01 | S. cerevisiae deletion strains, locus YKL068W, hits give low values 0.995 | S. cerevisiae deletion strains, locus YKL085W, strain MDH1 (second series), hits give low values 1 | S. cerevisiae deletion strains, locus YKL085W, strain MDH1, hits give low values 1 | S. cerevisiae deletion strains, locus YKL160W, strain elf1, hits give low values 0.985 | S. cerevisiae deletion strains, locus YKL190W, strain CNB1, hits give low values 0.998 | S. cerevisiae deletion strains, locus YKR001C, strain vps1, hits give low values 1 | S. cerevisiae deletion strains, locus YKR026C, strain gcn3, hits give low values 0.971 | S. cerevisiae deletion strains, locus YKR091W, strain srl3, hits give low values 0.971 | S. cerevisiae deletion strains, locus YLL001W, strain dnm1, hits give low values 0.909 | S. cerevisiae deletion strains, locus YLL026W, hits give low values 0.993 | S. cerevisiae deletion strains, locus YLL041C, strain sdh2, hits give low values 0.969 | S. cerevisiae deletion strains, locus YLR027C, strain aat2, hits give low values 0.981 | S. cerevisiae deletion strains, locus YLR039C, strain RIC1, hits give low values 1 | S. cerevisiae deletion strains, locus YLR058C, strain SHM2, hits give low values 1.01 | S. cerevisiae deletion strains, locus YLR102C, strain apc9, hits give low values 1.01 | S. cerevisiae deletion strains, locus YLR113W, strain HOG1, hits give low values 0.999 | S. cerevisiae deletion strains, locus YLR221C, strain rsa3, hits give low values 1.03 | S. cerevisiae deletion strains, locus YLR258W, strain gsy2, hits give low values 0.988 | S. cerevisiae deletion strains, locus YLR262C, strain YPT6 (second series), hits give low values 0.947 | S. cerevisiae deletion strains, locus YLR262C, strain YPT6, hits give low values 0.986 | S. cerevisiae deletion strains, locus YLR268W, strain sec22, hits give low values 1.04 | S. cerevisiae deletion strains, locus YLR320W, strain mms22, hits give low values 0.996 | S. cerevisiae deletion strains, locus YLR330W, strain CHS5, hits give low values 1.01 | S. cerevisiae deletion strains, locus YLR342W, strain FKS1 (second series), hits give low values 1.02 | S. cerevisiae deletion strains, locus YLR342W, strain FKS1, hits give low values 0.978 | S. cerevisiae deletion strains, locus YLR357W, strain rsc2, hits give low values 0.952 | S. cerevisiae deletion strains, locus YLR370C, strain arc18, hits give low values 0.964 | S. cerevisiae deletion strains, locus YLR371W, strain rom2, hits give low values 1.01 | S. cerevisiae deletion strains, locus YLR384C, strain iki3, hits give low values 0.963 | S. cerevisiae deletion strains, locus YLR418C, strain cdc73, hits give low values 1.02 | S. cerevisiae deletion strains, locus YML016C, strain PPZ1, hits give low values 1 | S. cerevisiae deletion strains, locus YML032C, strain rad52, hits give low values 1.01 | S. cerevisiae deletion strains, locus YML120C, strain ndi1, hits give low values 0.954 | S. cerevisiae deletion strains, locus YML124C, strain tub3, hits give low values 1.01 | S. cerevisiae deletion strains, locus YMR058W, strain fet3, hits give low values 0.987 | S. cerevisiae deletion strains, locus YMR078C, strain ctf18, hits give low values 1 | S. cerevisiae deletion strains, locus YMR125W, strain sto1, hits give low values 0.962 | S. cerevisiae deletion strains, locus YMR129W, hits give low values 0.974 | S. cerevisiae deletion strains, locus YMR205C, strain PFK2, hits give low values 0.978 | S. cerevisiae deletion strains, locus YMR223W, strain ubp8, hits give low values 0.988 | S. cerevisiae deletion strains, locus YMR231W, strain pep5, hits give low values 0.965 | S. cerevisiae deletion strains, locus YMR307W, strain GAS1, hits give low values 1.03 | S. cerevisiae deletion strains, locus YNL067W, strain RPL9B, hits give low values 0.99 | S. cerevisiae deletion strains, locus YNL071W, strain lat1, hits give low values 0.974 | S. cerevisiae deletion strains, locus YNL183C, strain NPR1, hits give low values 0.985 | S. cerevisiae deletion strains, locus YNL209W, strain ssb2, hits give low values 0.98 | S. cerevisiae deletion strains, locus YNL233W, strain BNI4, hits give low values 1 | S. cerevisiae deletion strains, locus YNL248C, strain rpa49, hits give low values 0.982 | S. cerevisiae deletion strains, locus YNL250W, strain rad50, hits give low values 1 | S. cerevisiae deletion strains, locus YNL271C, strain bni1, hits give low values 1.02 | S. cerevisiae deletion strains, locus YNL298W, strain CLA4, hits give low values 1.02 | S. cerevisiae deletion strains, locus YNL307C, strain MCK1, hits give low values 1.02 | S. cerevisiae deletion strains, locus YNL322C, strain KRE1 (second series), hits give low values 0.954 | S. cerevisiae deletion strains, locus YNL322C, strain KRE1, hits give low values 0.998 | S. cerevisiae deletion strains, locus YNR049C, strain mso1, hits give low values 0.974 | S. cerevisiae deletion strains, locus YNR052C, strain pop2, hits give low values 1.01 | S. cerevisiae deletion strains, locus YOL006C, strain TOP1, hits give low values 0.998 | S. cerevisiae deletion strains, locus YOL012C, strain htz1 1.16 | S. cerevisiae deletion strains, locus YOL147C, strain pex11, hits give low values 1.01 | S. cerevisiae deletion strains, locus YOR001W, strain rrp6, hits give low values 0.957 | S. cerevisiae deletion strains, locus YOR061W, strain CKA2, hits give low values 1 | S. cerevisiae deletion strains, locus YOR069W, strain VPS5, hits give low values 1 | S. cerevisiae deletion strains, locus YOR070C, strain gyp1, hits give low values 1 | S. cerevisiae deletion strains, locus YOR080W, strain dia2, hits give low values 0.981 | S. cerevisiae deletion strains, locus YOR083W, strain WHI5, hits give low values 0.957 | S. cerevisiae deletion strains, locus YOR106W, strain vam3, hits give low values 0.94 | S. cerevisiae deletion strains, locus YOR136W, strain idh2, hits give low values 0.989 | S. cerevisiae deletion strains, locus YOR144C, strain elg1, hits give low values 1 | S. cerevisiae deletion strains, locus YOR184W, strain ser1, hits give low values 0.895 | S. cerevisiae deletion strains, locus YOR231W, strain MKK1, hits give low values 1.03 | S. cerevisiae deletion strains, locus YOR265W, strain rbl2, hits give low values 0.98 | S. cerevisiae deletion strains, locus YOR270C, strain vph1, hits give low values 0.963 | S. cerevisiae deletion strains, locus YOR290C, strain snf2, hits give low values 0.999 | S. cerevisiae deletion strains, locus YOR316C, strain cot1, hits give low values 1 | S. cerevisiae deletion strains, locus YPL051W, strain arl3, hits give low values 1.01 | S. cerevisiae deletion strains, locus YPL078C, strain atp4, hits give low values 0.94 | S. cerevisiae deletion strains, locus YPL106C, strain sse1, hits give low values 0.936 | S. cerevisiae deletion strains, locus YPL240C, strain hsp82, hits give low values 0.977 | S. cerevisiae deletion strains, locus YPL241C, strain CIN2, hits give low values 1.01 | S. cerevisiae deletion strains, locus YPL256C, strain CLN2, hits give low values 1.05 | S. cerevisiae deletion strains, locus YPR119W, strain clb2, hits give low values 0.999 | S. cerevisiae deletion strains, locus YPR141C, strain kar3, hits give low values 1.01 | S. cerevisiae deletion strains, locus YPR163C, strain tif3, hits give low values 1.01 | S. cerevisiae deletion strains, locus YPR167C, strain met16, hits give low values 1.01 | S. cerevisiae deletion strains, strain wtn01, hits give low values 1.03 | S. cerevisiae strains, strain wild type, hits give low values 1.01
